Laboratory results as given in PubChem BioAssay (Tox21).
Records with an inconclusive call do not appear. Activity calls are given as the source filed them. Unless noted, calls follow the shape of the dose curve; as a rule, active = well fitted curve in the direction sought with a large enough effect in the repeat runs; inconclusive = weak or mixed curves; inactive = no such curve, though single readings can be large; an effect the other way counts as inactive or inconclusive.

Assays:
[1] = qHTS assay to test for compound auto fluorescence at 535 nm (green) in HEK293 cells (AID 720680)
[2] = qHTS assay to test for compound auto fluorescence at 460 nm (blue) in HEK293 cell free culture (AID 720681)
Outline: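 Blue fluorescence (Ex 405/Em 460 nm, triamterene-equivalent) was read immediately after pin transfer of compound or DMSO into medium (DMEM, 10% FBS) without cells.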

[3] = qHTS assay to test for compound auto fluorescence at 535 nm (green) in HEK293 cell free culture (AID 720682)
Outline: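 Read-out: 485/535 nm fluorescence intensity, calibrated against fluorescein. Medium only (DMEM + 10% FBS, no cells); test compound or DMSO vehicle added by pintool before plate reading.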

[4] = qHTS assay to test for compound auto fluorescence at 590 nm (red) in HEK293 cell free culture (AID 720683)
Outline: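 Red-channel autofluorescence of compounds in culture medium (DMEM, 10% FBS), no cells, measured at 540/590 nm. Rose Bengal sodium is the reference fluorophore for equivalence.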

[5] = qHTS assay to test for compound auto fluorescence at 590 nm (red) in HepG2 cell free culture (AID 720684)
Outline: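 Plate contents were MEM with 10% FBS plus test compound or DMSO, no cells. Fluorescence was recorded with 540 nm excitation and 590 nm emission.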

[6] = qHTS assay to test for compound auto fluorescence at 460 nm (blue) in HepG2 cell free culture (AID 720685)
Outline: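 Compound (23 nL) or DMSO pinned into cell-free MEM with 10% FBS; blue fluorescence read at 405/460 nm excitation/emission, expressed as auto-fluorescence equivalency to triamterene.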

[7] = qHTS assay to test for compound auto fluorescence at 535 nm (green) in HepG2 cell free culture (AID 720686)
[8] = qHTS assay to test for compound auto fluorescence at 460 nm (blue) in HepG2 cells (AID 720687)
Outline: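 Blue-channel autofluorescence (Ex/Em 405/460 nm, triamterene-equivalent) was measured after 1 hr compound exposure at 37 C, 5% CO2. Cells were HepG2, plated overnight at 37 C in MEM plus 10% FBS.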

[9] = qHTS assay to identify small molecule antagonists of the glucocorticoid receptor (GR) signaling pathway - cell viability counter screen (AID 720693); also: nearly all actives have a fitted effect of over 55% in size
[10] = qHTS assay for identifying genotoxic compounds that show differential cytotoxicity against isogenic chicken DT40 cell lines with known DNA damage response pathways - wild type cell line (AID 743012); also: nearly all actives have a fitted effect of over 60% in size
Outline: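 Quantitative HTS on parental DT40 cells: 40 h compound treatment at 37 C/5% CO2, with viability then determined by CellTiter-Glo luminescence. Values serve as the DNA repair-proficient reference for differential cytotoxicity.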

[11] = qHTS assay for identifying genotoxic compounds that show differential cytotoxicity against isogenic chicken DT40 cell lines with known DNA damage response pathways - Rev3 mutant cell line (AID 743014); also: nearly all actives have a fitted effect of over 55% in size
[12] = qHTS assay for identifying genotoxic compounds that show differential cytotoxicity against isogenic chicken DT40 cell lines with known DNA damage response pathways - Rad54/Ku70 mutant cell line (AID 743015); also: nearly all actives have a fitted effect of over 60% in size
[13] = qHTS assay to identify small molecule antagonists of the androgen receptor (AR) signaling pathway - cell viability counter screen (AID 743033; also: nearly all actives have a fitted effect of over 45% in size)
[14] = qHTS assay to identify small molecule antagonists of the androgen receptor (AR) signaling pathway using the MDA cell line - cell viability counter screen (AID 743041; also: nearly all actives have a fitted effect of over 45% in size)
Outline: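 R1881-driven MDA-kb2 AR-luc cells, 3,000/well, were dosed with library compounds for 16 h; cell health came from CellTiter-Fluor fluorescence in the reporter wells.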

[15] = molecular target: Glucocorticoid receptor (Homo sapiens) (UniProt P04150); assay: qHTS assay to identify small molecule agonists of the glucocorticoid receptor (GR) signaling pathway (AID 720691; active = well fitted activation curve with a large enough effect in the signal ratio in the repeat runs, not every such curve was filed as active; the % refers to the signal ratio)
Glucocorticoid receptor (Homo sapiens), sequence (P04150 whole entry, looked up): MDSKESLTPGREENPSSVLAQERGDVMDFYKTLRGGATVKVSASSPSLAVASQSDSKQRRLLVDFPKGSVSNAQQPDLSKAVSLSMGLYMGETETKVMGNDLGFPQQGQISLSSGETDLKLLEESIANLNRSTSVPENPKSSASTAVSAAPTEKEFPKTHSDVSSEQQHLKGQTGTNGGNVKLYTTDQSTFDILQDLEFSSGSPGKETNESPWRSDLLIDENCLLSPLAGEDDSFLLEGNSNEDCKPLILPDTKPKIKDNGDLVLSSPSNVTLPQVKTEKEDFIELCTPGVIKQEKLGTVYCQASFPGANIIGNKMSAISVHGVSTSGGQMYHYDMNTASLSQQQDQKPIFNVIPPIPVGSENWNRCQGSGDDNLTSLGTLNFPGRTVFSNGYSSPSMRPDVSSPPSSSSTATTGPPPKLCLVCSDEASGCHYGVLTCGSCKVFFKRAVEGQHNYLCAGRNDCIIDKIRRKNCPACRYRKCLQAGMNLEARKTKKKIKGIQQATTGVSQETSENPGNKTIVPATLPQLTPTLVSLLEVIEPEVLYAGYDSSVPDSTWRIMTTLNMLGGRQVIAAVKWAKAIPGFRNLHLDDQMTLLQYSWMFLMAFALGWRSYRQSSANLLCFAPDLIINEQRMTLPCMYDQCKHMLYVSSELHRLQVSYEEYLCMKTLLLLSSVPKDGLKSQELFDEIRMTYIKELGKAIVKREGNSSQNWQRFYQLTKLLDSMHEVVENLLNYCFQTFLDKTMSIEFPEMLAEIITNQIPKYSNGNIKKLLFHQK
Outline: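 Beta-lactamase reporter activity, read as fluorescence intensity, was measured in GR-bla HeLa cells exposed to compounds for 18 h at 37 C and then loaded with LiveBLAzer B/G FRET substrate for 2 h at room temperature.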

[16] = molecular target: Glucocorticoid receptor (Homo sapiens) (UniProt P04150); assay: qHTS assay to identify small molecule antagonists of the glucocorticoid receptor (GR) signaling pathway (AID 720692; active = well fitted inhibition curve with a large enough effect in the signal ratio in the repeat runs, not every such curve was filed as active; the % refers to the signal ratio)
Outline: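 Fluorescence from cleaved LiveBLAzer B/G FRET substrate reports GRE-driven beta-lactamase in HeLa cells; compounds are tested against 5 nM dexamethasone (final) over 18 h at 37 C, substrate incubation 2 h at room temperature.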
% is scaled to controls: 0 for no effect and ±100 for the full control effect.

C[C@@H](O)C(=O)O
inactive: outcome [1] | outcome [2] | outcome [3] | outcome [4] | outcome [5] | outcome [6] | outcome [7] | outcome [8] | outcome [9] | Potency [10] | Potency [11] | Potency [12] | outcome [13] | Potency [14]

CC(C)(CO)C(O)C(=O)NCCCO (stereo unspecified)
inactive: outcome [1] | outcome [2] | outcome [3] | outcome [4] | outcome [5] | outcome [6] | outcome [7] | outcome [8] | outcome [9] | Potency [10] | outcome [13] | Potency [14]

CC(C)OC(=O)OCOP(=O)(CO[C@H](C)Cn1cnc2c(N)ncnc21)OCOC(=O)OC(C)C
inactive: outcome [1] | outcome [2] | outcome [3] | outcome [4] | outcome [5] | outcome [6] | outcome [7] | outcome [8] | Potency [10] | Potency [11] | Potency [12] | outcome [13] | Potency [14]

CC(=O)C(C)O (stereo unspecified)
inactive: outcome [1] | outcome [2] | outcome [3] | outcome [4] | outcome [5] | outcome [6] | outcome [7] | outcome [8] | outcome [9] | Potency [10] | outcome [13] | Potency [14]

COc1nc(N)nc2nc[nH]c12
inactive: outcome [1] | outcome [2] | outcome [3] | outcome [4] | outcome [5] | outcome [6] | outcome [8] | Potency [15] | outcome [16] | Potency [10] | Potency [11] | Potency [12] | outcome [13] | Potency [14]

c1ccc2c(CC3=NCCN3)cccc2c1
inactive: outcome [1] | outcome [2] | outcome [3] | outcome [4] | outcome [5] | outcome [6] | outcome [7] | outcome [8] | Potency [10] | Potency [11] | Potency [12] | outcome [13] | Potency [14]

Cc1c(NC(=O)c2cccnc2)c(=O)n(-c2ccccc2)n1C
inactive: fluorescence, % of fluorescein [1] -0.0295% [at 18.6 µM] | fluorescence, % of fluorescent control [2] -0.0145% [at 18.6 µM] | activity change [3] 0.0113% [at 18.6 µM] | fluorescence, % of fluorescent control [4] -0.0161% [at 18.6 µM] | fluorescence, % of Rose Bengal [5] 0.102% [at 18.6 µM] | fluorescence, % of fluorescent control [6] -0.005% [at 18.6 µM] | fluorescence, % of fluorescent control [8] 0.0214% [at 18.6 µM] | Potency [15] | outcome [16] | Potency [10] | Potency [11] | Potency [14]

Cn1c(=O)c2c(ncn2CCO)n(C)c1=O
inactive: outcome [1] | outcome [2] | outcome [3] | outcome [4] | outcome [5] | outcome [6] | outcome [7] | outcome [8] | Potency [10] | Potency [11] | Potency [12] | outcome [13] | Potency [14]

O=C(CN1CCNCC1)NC1CCCCC1
inactive: outcome [1] | outcome [2] | outcome [3] | outcome [4] | outcome [5] | outcome [6] | outcome [8] | Potency [15] | outcome [16] | Potency [10] | Potency [11] | Potency [12] | outcome [13] | Potency [14]

COC(=O)c1cccc(Cl)c1
inactive: outcome [1] | outcome [2] | outcome [3] | outcome [4] | outcome [5] | outcome [6] | outcome [7] | outcome [8] | outcome [9] | Potency [10] | Potency [11] | Potency [12] | outcome [13] | Potency [14]

N#Cc1cscn1
inactive: outcome [1] | outcome [2] | outcome [3] | outcome [4] | outcome [5] | outcome [6] | outcome [7] | outcome [8] | outcome [9] | Potency [10] | Potency [12] | outcome [13] | Potency [14]

c1ccc(B(c2ccccc2)c2ccccc2)cc1
inactive: outcome [1] | outcome [2] | outcome [3] | outcome [4] | outcome [5] | outcome [6] | outcome [8] | Potency [15] | outcome [9] | Potency [10] | Potency [12] | outcome [13] | Potency [14]

Nc1nnnn1-c1ccccc1
inactive: outcome [1] | outcome [2] | outcome [3] | outcome [4] | outcome [5] | outcome [6] | outcome [8] | Potency [15] | outcome [16] | outcome [9] | Potency [10] | Potency [12] | outcome [13] | Potency [14]
